Assay results reported in the supplement of paper PMC12282887.
± gives the standard deviation of the averaged measurements.

Columns and labels:
Experiment in all cases: promoter activity interaction Z-score (Lux/OD deviation from empty-vector control); higher = stronger promoter induction by the compound
[1] = system: E. coli BW25113 acrABp lux reporter
In short: (§1)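 At 37°C, E. coli BW25113 reporter cultures in 40 µl LB Lennox in 384-well plates were read for OD600 and luminescence every 30 min for 12 h. Windows were 0–8 h for wild type and 1–9 h for deletion strains, and wells under 10% of the median growth value were removed. The score is the Z-transformed residual of growth-normalised luminescence against a control fit.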

[2] = system: E. coli BW25113 marRABp lux reporter
In short: as §1

[3] = system: E. coli BW25113 micFp lux reporter
In short: as §1

[4] = system: E. coli BW25113 ompFp lux reporter
In short: as §1

[5] = system: E. coli BW25113 robp lux reporter
In short: as §1

[6] = system: E. coli BW25113 soxSp lux reporter
In short: as §1

[7] = system: E. coli BW25113 tolCp lux reporter
In short: as §1

[8] = 3.7 µg/ml, genetic background: wild type
[9] = 3.7 µg/ml, genetic background: ΔmarA
[10] = 3.7 µg/ml, genetic background: Δrob
[11] = 3.7 µg/ml, genetic background: ΔsoxS
[12] = 7.5 µg/ml, genetic background: wild type
[13] = 7.5 µg/ml, genetic background: ΔmarA
[14] = 7.5 µg/ml, genetic background: Δrob
[15] = 7.5 µg/ml, genetic background: ΔsoxS
[16] = 15 µg/ml, genetic background: wild type
[17] = 15 µg/ml, genetic background: ΔmarA
[18] = 15 µg/ml, genetic background: Δrob
[19] = 15 µg/ml, genetic background: ΔsoxS

Structure (SMILES): CC[C@H]1OC(=O)[C@H](C)[C@@H](O[C@H]2C[C@@](C)(OC)[C@@H](O)[C@H](C)O2)[C@H](C)[C@@H](O[C@@H]2O[C@H](C)C[C@H](N(C)C)[C@H]2O)[C@](C)(OC)C[C@@H](C)C(=O)[C@H](C)[C@@H](O)[C@]1(C)O [Clarithromycin]
- promoter activity interaction Z-score [1, 8]: 2.75 ± 0.78
- promoter activity interaction Z-score [1, 9]: -0.666 ± 0.051
- promoter activity interaction Z-score [1, 10]: 2.53 ± 0.28
- promoter activity interaction Z-score [1, 11]: 3.99 ± 2.9
- promoter activity interaction Z-score [1, 12]: 4.86 ± 2
- promoter activity interaction Z-score [1, 13]: 0.0124 ± 0.014
- promoter activity interaction Z-score [1, 14]: 3.88 ± 1.1
- promoter activity interaction Z-score [1, 15]: 5.27 ± 0.95
- promoter activity interaction Z-score [1, 16]: 6.01 ± 2.6
- promoter activity interaction Z-score [1, 17]: 5.11
- promoter activity interaction Z-score [1, 18]: 8.62 ± 0.52
- promoter activity interaction Z-score [1, 19]: 7.67 ± 6.7
- promoter activity interaction Z-score [2, 8]: 2.9 ± 0.24
- promoter activity interaction Z-score [2, 9]: 2.02 ± 0.13
- promoter activity interaction Z-score [2, 10]: 1.54 ± 0.29
- promoter activity interaction Z-score [2, 11]: 2.44 ± 1
- promoter activity interaction Z-score [2, 12]: 3.84 ± 0.18
- promoter activity interaction Z-score [2, 13]: 2.58 ± 0.055
- promoter activity interaction Z-score [2, 14]: 2.57 ± 1.6
- promoter activity interaction Z-score [2, 15]: 4.77 ± 2.4
- promoter activity interaction Z-score [2, 16]: 2.6 ± 3
- promoter activity interaction Z-score [2, 17]: 3.84
- promoter activity interaction Z-score [2, 18]: 4.65 ± 1.9
- promoter activity interaction Z-score [2, 19]: 7.29 ± 0.54
- promoter activity interaction Z-score [3, 8]: 0.345 ± 0.84
- promoter activity interaction Z-score [3, 9]: -0.264 ± 0.18
- promoter activity interaction Z-score [3, 10]: 0.13 ± 0.36
- promoter activity interaction Z-score [3, 11]: 0.346 ± 0.31
- promoter activity interaction Z-score [3, 12]: -0.0809 ± 0.56
- promoter activity interaction Z-score [3, 13]: -0.345 ± 0.18
- promoter activity interaction Z-score [3, 14]: 0.0824 ± 0.022
- promoter activity interaction Z-score [3, 15]: -0.272 ± 0.94
- promoter activity interaction Z-score [3, 16]: -2.17 ± 0.33
- promoter activity interaction Z-score [3, 17]: -0.213 ± 0.3
- promoter activity interaction Z-score [3, 18]: -0.078 ± 0.014
- promoter activity interaction Z-score [4, 8]: 4.02 ± 1.8
- promoter activity interaction Z-score [4, 9]: 2.83 ± 2.5
- promoter activity interaction Z-score [4, 10]: 3.22 ± 1.5
- promoter activity interaction Z-score [4, 11]: 4.01 ± 1.6
- promoter activity interaction Z-score [4, 12]: 4.44 ± 2.9
- promoter activity interaction Z-score [4, 13]: 4.37 ± 4.9
- promoter activity interaction Z-score [4, 14]: 3.77 ± 4.2
- promoter activity interaction Z-score [4, 15]: 3.43 ± 1.9
- promoter activity interaction Z-score [4, 16]: -0.0263 ± 3.9
- promoter activity interaction Z-score [4, 18]: -0.772
- promoter activity interaction Z-score [4, 19]: -2.44
- promoter activity interaction Z-score [5, 8]: -1.9 ± 0.13
- promoter activity interaction Z-score [5, 9]: -2.77 ± 0.23
- promoter activity interaction Z-score [5, 10]: -1.66 ± 0.048
- promoter activity interaction Z-score [5, 11]: -2.35 ± 0.33
- promoter activity interaction Z-score [5, 12]: -2.21 ± 0.12
- promoter activity interaction Z-score [5, 13]: -2.09 ± 0.24
- promoter activity interaction Z-score [5, 14]: -2.11 ± 0.083
- promoter activity interaction Z-score [5, 15]: -1.66 ± 0.9
- promoter activity interaction Z-score [5, 16]: -4.75 ± 0.23
- promoter activity interaction Z-score [5, 17]: -0.357 ± 0.99
- promoter activity interaction Z-score [5, 18]: -1.4
- promoter activity interaction Z-score [6, 8]: 0.201 ± 0.071
- promoter activity interaction Z-score [6, 9]: 0.637 ± 0.17
- promoter activity interaction Z-score [6, 10]: 0.258 ± 0.11
- promoter activity interaction Z-score [6, 11]: 3.14 ± 1.1
- promoter activity interaction Z-score [6, 12]: 1.35 ± 0.47
- promoter activity interaction Z-score [6, 13]: 1.62 ± 0.14
- promoter activity interaction Z-score [6, 14]: 1.1974 ± 0.00038
- promoter activity interaction Z-score [6, 15]: 3.99 ± 0.81
- promoter activity interaction Z-score [6, 16]: 0.664 ± 0.51
- promoter activity interaction Z-score [6, 17]: 2.07 ± 0.33
- promoter activity interaction Z-score [6, 18]: 1.44 ± 0.33
- promoter activity interaction Z-score [6, 19]: 1.96
- promoter activity interaction Z-score [7, 8]: 1.16 ± 0.087
- promoter activity interaction Z-score [7, 9]: 0.114 ± 1.9
- promoter activity interaction Z-score [7, 10]: 0.468 ± 0.18
- promoter activity interaction Z-score [7, 11]: 2.16 ± 2.1
- promoter activity interaction Z-score [7, 12]: 3.8 ± 1.3
- promoter activity interaction Z-score [7, 13]: 1.91 ± 0.99
- promoter activity interaction Z-score [7, 14]: 1.62 ± 0.65
- promoter activity interaction Z-score [7, 15]: 3.3 ± 1.4
- promoter activity interaction Z-score [7, 16]: 0.0472 ± 0.77
- promoter activity interaction Z-score [7, 17]: 0.874 ± 2.2
- promoter activity interaction Z-score [7, 18]: 1.26 ± 0.65
- promoter activity interaction Z-score [7, 19]: 3.6044 ± 0.00012
